# From PubChem
# The list is not random: actives were taken first. Their share in the collection is about 3.2%.
# rCAG binder-1: binds r(CAG) RNA repeats; r(CAG) RNA repeat, TO-PRO-1 dye displacement fluorescence; inhibition, % at 3 µM; 370,000 compounds, 1.3% hits;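 active means inhibition above the plate cutoff, the mean of all test compounds on that plate plus 3 SD, cut at about 35% in these data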;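 further: 0% = DMSO alone and 100% = 100 µM mitoxantrone as full dye displacement; higher means more dye released from RNA so lower well fluorescence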
# MsrA inhibitor: inhibitors of bovine MsrA. purified bovine MsrA, absorbance read-out. inhibition, % at 15.5 µM. 360,000 compounds, 0.75% hits. AID 651718; in the data active means inhibition above about 4.5%;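 further: 0% = vehicle wells with enzyme and 100% = reference inhibitor wells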
# Pemphigus Ab inh: inhibitors of pemphigus antibody binding to human desmoglein-3; P32926; DSG3-coupled beads, scFv-anti-DSG3-GFP binding, flow cytometry; active compounds read low; binding (percent of control), % at 10 µM; 310,000 compounds, 0.48% hits;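 active means binding more than 3 SD below its plate's average and above zero; inconclusive means below that plate limit but binding exactly zero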;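 further: hits lower antibody fragment binding to DSG3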
# NadD block: blocks S. aureus nicotinate mononucleotide adenylyltransferase. AID 602399. purified NadD enzyme, colorimetric absorbance read-out. 360,000 compounds, 0.78% hits. inhibition, % at 20 µM; in the data active means inhibition above about 26%
# MsrA act: bovine methionine sulfoxide reductase A activation; purified bovine MsrA, absorbance read-out; activation, % at 10.6 µM; 360,000 compounds, 0.3% hits; AID 602163; in the data active means activation above about 7.5%;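 further: 0% = vehicle and 100% = reference activator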
# DAGLB inh: diacylglycerol lipase beta (human) inhibition; HEK293T DAGLB membrane lysate, EnzChek fluorogenic substrate; AID 504411; 340,000 compounds, 0.059% hits; inhibition, % at 5.17 µM; in the data active means inhibition above about 34%;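 further: 0% = enzyme with vehicle and 100% = wells lacking enzyme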
# Target sequence (Q8NCG7 whole entry, looked up): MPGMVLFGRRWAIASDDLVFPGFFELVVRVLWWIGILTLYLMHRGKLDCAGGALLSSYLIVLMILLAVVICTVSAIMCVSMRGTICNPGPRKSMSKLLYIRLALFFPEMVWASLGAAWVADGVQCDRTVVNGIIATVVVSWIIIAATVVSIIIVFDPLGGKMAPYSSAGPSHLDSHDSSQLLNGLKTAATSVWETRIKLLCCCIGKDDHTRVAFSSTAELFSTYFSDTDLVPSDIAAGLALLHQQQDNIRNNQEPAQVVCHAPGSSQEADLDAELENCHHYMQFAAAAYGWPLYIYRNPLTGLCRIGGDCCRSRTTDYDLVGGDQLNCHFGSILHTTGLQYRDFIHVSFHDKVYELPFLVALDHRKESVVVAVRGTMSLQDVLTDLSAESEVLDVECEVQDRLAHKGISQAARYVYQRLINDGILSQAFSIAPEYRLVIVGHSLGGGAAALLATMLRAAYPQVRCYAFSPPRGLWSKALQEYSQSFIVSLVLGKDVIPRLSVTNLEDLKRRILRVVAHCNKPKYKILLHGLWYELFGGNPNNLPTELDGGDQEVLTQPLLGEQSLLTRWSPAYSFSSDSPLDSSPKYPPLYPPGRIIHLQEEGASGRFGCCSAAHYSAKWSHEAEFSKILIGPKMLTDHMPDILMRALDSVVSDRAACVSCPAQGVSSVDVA
# rCAG binder conf: r(CAG) RNA repeat binding, confirmation; TO-PRO-1 dye displacement fluorescence; inhibition, % at 3 µM; 4,300 compounds, 70% hits; shares compounds with rCAG binder-1;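 active means inhibition above a per-plate cutoff, the mean inhibition of sample wells plus 3 SD, cut at about 35% in these data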;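 further: loss of TO-PRO-1 fluorescence as compound displaces dye from 1x1 AA loop RNA; 0% = DMSO only wells and 100% = 100 µM mitoxantrone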
# dCAG dye counter: counter-screen for rCAG RNA binders: DNA CAG dye complex inhibitors | d(CAG) DNA oligo TO-PRO-1 dye displacement, fluorescence | 4,300 compounds, 94% hits | inhibition, % at 3 µM | shares compounds with rCAG binder-1;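 active means inhibition above its plate's cutoff, the mean test-well inhibition plus 3 SD, cut at about 4.8% in these data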;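 further: 0% = DNA dye mix with DMSO and 100% = 100 µM mitoxantrone; hits displace the dye from DNA and so lower well fluorescence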
# dCAG dye DR: DNA CAG dye complex inhibition, dose response counter-screen; DNA CAG/GTC duplex TO-PRO-1 dye displacement fluorescence; shares compounds with rCAG binder-1; 250 compounds, 20% hits; AID 686960; IC50, µM; in the data active means IC50 below about 10 µM
# dCAG TOPRO ctr: counter-screen for rCAG binders: DNA CAG TO-PRO-1 complex inhibitors, late stage; shares compounds with rCAG binder-1; d(CAG) DNA duplex TO-PRO-1 dye displacement, fluorescence; IC50, µM; 30 compounds, 80% hits; AID 720649
# rCAG binder-2: binds r(CAG) RNA repeats in late stage dose response; shares compounds with rCAG binder-1; r(CAG) RNA TO-PRO-1 dye displacement, fluorescence; IC50, µM; 30 compounds, 100% hits
# Numbers without * were called inactive; i = inactive; ? = inconclusive; . = not tested or not shown; ! = a repeat was not active. Unless noted, how the calls were made is not given here.
SMILES,rCAG binder-1,MsrA inhibitor,Pemphigus Ab inh,NadD block,MsrA act,DAGLB inh,rCAG binder conf,dCAG dye counter,others
COC(=O)c1sc(S(=O)(=O)Nc2ccc(Br)cc2)c(C(=O)OC)c1C,57*,0,98,-1,-9,3,42*,14*,
CS(=O)(=O)c1ccc2nc(NC(=O)c3ccc(NS(=O)(=O)c4ccc(F)c(F)c4)cc3)sc2c1,36*,1,104,-3,-6,4,66*,27*,
COc1ccccc1/C=N/NC(=O)c1cc2c(ccc3ccccc32)o1,5,-1,.,13,-7,-6,.,.,
O=C1c2ccccc2S(=O)(=O)c2cc(N3CCN(C(=O)c4ccccc4)CC3)ccc21,-3,0,.,.,.,.,.,.,
COc1cccc(NC(=O)Nc2nnc(Cc3ccccc3F)s2)c1,40*,0,92,-6,-5,-1,22,14*,
C=CC(=O)Nc1cccc(CN2C(=O)N(c3cc(OC)cc(OC)c3)Cc3cnc(NCCCCN(CC)CC)nc32)c1,.,.,114,-3,.,0,.,.,
CCOC(=O)C1=CCC(c2ccc(N(CC)CC)cc2)N(S(=O)(=O)c2ccc(C)cc2)C1c1ccc([N+](=O)[O-])cc1 (stereo unspecified),5,-1,.,.,.,.,.,.,
O=C(O)C/C(=C\c1ccc(N2CCOCC2)c([N+](=O)[O-])c1)c1nc2ccccc2s1,45*,3,93,7,-1,11,41*,16*,
O=C(O)c1[nH]c2ccc(Cl)cc2c1CCN1C(=O)c2ccccc2C1=O,50*,1,98,-11,-6,14,26,6.3*,
CCOc1cc(/C=C2\SC(=S)N(NS(=O)(=O)c3ccccc3)C2=O)ccc1O,47*,1,86,-1,-3,8,28,8.6*,
C=CCNC(=S)N(C)[C@H]1C[C@H]2c3[nH]c4c(-c5ccccc5)cccc4c3CCN2C(=O)[C@H]1[C@H](C)O,5,1,.,.,.,.,.,.,
CN(c1ccc(OCC(=O)Nc2cc(Cl)ccc2C(=O)O)cc1)S(=O)(=O)c1ccc(F)cc1,77*,1,.,2,-4,7,74*,34*,dCAG dye DR=6.2*;dCAG TOPRO ctr=2.5*;rCAG binder-2=1.2*
Cc1nn(-c2ccccc2)c(Cl)c1/C=C(/CC(=O)O)c1nc2ccccc2s1,47*,2,.,10,-4,8,36*,9.8*,
O=C(CNC(=O)c1ccco1)N/N=C/c1ccc(O)cc1O,3,3,101,8,2,-1,.,.,
Cc1cc(NS(=O)(=O)c2ccc(NC(=O)c3cc(-c4ccccc4Cl)nc4ccccc34)cc2)no1,75*,0,96,19,-5,7,72*,39*,
Cc1ccc([N+](=O)[O-])cc1-c1[nH]c(-c2ccc(O)c(O)c2)nc1-c1ccccc1,35*,0,99,31*,-11,11,37*,19*,
Cc1nc(N)sc1-c1csc(NCc2ccccc2)n1,19,1,105,23,-2,3,.,.,
CCOc1ccc(-c2csc(NC(=O)CSCC(=O)O)n2)c2ccccc12,63*,0,94,3,-6,3,70*,25*,dCAG dye DR=i;dCAG TOPRO ctr=5.5*;rCAG binder-2=1.7*
CCCc1cc(=O)oc2cc(C)c(CN3CCCC3)c(O)c12,37*,-1,89,29*,1,17,24,12*,
Cc1cccc(Nc2nc3ccccc3s2)c1C,-3,0,80,-4,-4,-1,.,.,
CCc1nnc(NS(=O)(=O)c2ccc(NC(=O)c3cc(Cl)ccc3OC)cc2)s1,75*,-1,98,3,0,2,71*,33*,dCAG dye DR=i
O=[N+]([O-])c1ccc(N2CCCCCC2)c([N+](=O)[O-])c1,-2,1,100,-5,-6,-1,.,.,
Oc1ccc(N=Nc2c(O)ccc3ccccc23)cc1,41*,-1,101,-3,-4,49*,34,17*,
c1ccc2[nH]c(N3CCOCC3)nc2c1,1,-1,107,0,-7,1,.,.,
COc1ccc(Cl)cc1N(CC(=O)N1CCCC1)S(C)(=O)=O,-3,0,118,-1,0,-1,.,.,
SMILES,rCAG binder-1,MsrA inhibitor,Pemphigus Ab inh,NadD block,MsrA act,DAGLB inh,rCAG binder conf,dCAG dye counter,others
O=[N+]([O-])c1cc2no[n+]([O-])c2cc1N1CCCCC1,44*,0,75,18,-2,7,7,3,
O=C(COc1ccccc1C(=O)O)Nc1nc2ccc([N+](=O)[O-])cc2s1,40*,2,101,3,-4,4,37*,12*,
Cc1ccccc1S(=O)(=O)NC(=O)C1(C)CCN1C(=O)C1(c2ccc(Cl)cc2)CCC1 (stereo unspecified),48*,-1,.,2,-3,.,37*,8.8*,
O=C(CSc1nc2ccccc2c(=O)n1Cc1ccccc1)Nc1ccc(Br)cc1C(=O)O,66*,1,107,5,-4,21,83*,56*,
O=C(Cn1cc(COc2ccc3ccccc3c2)nn1)NS(=O)(=O)c1cccc(OC(F)F)c1,55*,0,.,2,-6,.,71*,23*,dCAG dye DR=9.3*
COc1ccc(-c2nc(NC(=O)c3ccc(OCC(=O)Nc4ccc(F)cc4)c(OC)c3)sc2C)cc1,8,0,94,26,-5,0,.,.,
COc1ccc(OC)c(/C=C2\SC(=S)N(NS(=O)(=O)c3ccc(C)cc3)C2=O)c1,84*,3,90,16,-5,18,87*,52*,
O=C(NC(Cc1c[nH]c2ccccc12)C(=O)O)c1ccccc1 (stereo unspecified),1,0,98,5,-3,1,.,.,
O=C(O)CN1C(=O)/C(=C\c2cccc(OCc3ccc(F)cc3)c2)SC1=S,81*,1,101,2,-3,8,80*,44*,
Cc1ccc(CN2CCCCC(NC(=O)Nc3ccccc3)C2=O)cc1 (stereo unspecified),3,.,.,.,.,.,.,.,
